Assay outcomes: PubChem BioAssay, National Center for Advancing Translational Sciences (NCATS)
Compounds with a hit are over-represented: about 2.9% of the library has one in this group of screens.
A549 viability – counter-screen for Nrf2 inhibitors: cytotoxicity in A549 cells; 0.16% of 390,000 active; Potency, µM (top dose mostly 46 µM), for the others: top-dose activity change, negative = cytotoxicity, actives largely listed as inhibitors; A549 ARE-Fluc cells, CellTiter-Fluor viability, 18-24 h; note: % is set by controls: 0 for no effect and ±100 for the full control effect
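Cytotoxicity counterscreen: CellTiter-Fluor fluorescence was measured in A549 ARE_Fluc cells after 18-24 h of compound exposure in a concentration series. The subsequent BugLite luminescent read reports ARE-luciferase activity.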
ATXN2 expr inh – inhibitors of ATXN2 expression; HEK-293 ATXN2-luciferase reporter, luminescence, 24 h; Potency, µM (top dose mostly 57 µM), without a hit: at the highest dose activity change, negative = inhibition, hits mostly inhibitors; 0.72% of 360,000 active; note: % is set by controls: 0 for no effect and ±100 for the full control effect; nearly all actives have a fitted effect of over 55% in size
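qHTS (up to 57 uM final) was run with 24 h compound exposure of reporter cells at 37 °C. Each well was multiplexed: SteadyGlo luminescence measured ATXN2-luciferase expression after a fluorogenic Gly-Phe-AFC viability readout (25 uM final).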
Nrf2 ARE act – activates Nrf2 signaling; Potency, µM (top dose mostly 46.1 µM), inactives show top-dose activation, usual class: activators; 0.31% of 410,000 active; AREc32 ARE-luciferase reporter (MCF7-derived line), luminescence, 24 h; AID 624171; note: % of control where 0% means no effect; nearly all actives have a fitted effect of over 65% in size
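For detection, Steady-Glo was added and plates sat 30 min at RT; before that, AREc32_Fluc cells grown overnight in OPTI-MEM/5% FBS had been treated with 23 nL compound for 24 hr at 37 deg C.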
Nrf2 inh – blocks Nrf2 signaling; A549 ARE-Fluc reporter, luciferase luminescence, 18-24 h; Potency, µM (series often up to 46 µM), for the others: at the highest dose activity change, negative = inhibition, usual class: inhibitors; 2.1% of 360,000 active; AID 504444; note: % is set by controls: 0 for no effect and ±100 for the full control effect; nearly all actives have a fitted effect of over 60% in size
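Nrf2 activity is the BugLite luminescence, read 15 min after reagent at room temperature, following CellTiter-Fluor cytotoxicity readout (30 min, 37C). Compound titrations were applied for 18-24 h to 5000 A549 ARE_Fluc cells/well in 5% FBS OPTI-MEM.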
S2 tox – viability counter-screen for ATXN expression inhibitors. S2 cells (HEK-293 line with an ATXN2-luciferase reporter) viability, CellTiter-Fluor protease fluorescence, 24 h. Potency, µM (titrated, usually from 56.7 µM), most hits filed as cytotoxic. 0.49% of 400,000 active. AID 651635; note: nearly all actives have a fitted effect of over 40% in size
An asterisk follows results filed as active; i = inactive; u = inconclusive; x = not tested or not shown; ! = not confirmed by another sample. Calls come from the whole dose curve; as a rule, active = well fitted curve in the direction sought with a large enough effect; inconclusive = small, poorly fitted or top-dose-only effect, or another doubt; inactive = no such curve, though single readings can be large; an effect the other way counts as inactive or inconclusive. Potency is the fitted concentration of half-maximal effect.

SMILES	A549 viability	ATXN2 expr inh	Nrf2 ARE act	Nrf2 inh	S2 tox
CC(C)(C)OC(=O)N[C@@H](Cc1ccccc1)c1nnc(SCC(=O)c2ccc(Cl)cc2)o1	-18.4%	-12.5%	0.1%	25.9µM*	i
O=C(/C=C/c1cccc([N+](=O)[O-])c1)Nc1cccc(NC(=O)c2ccco2)c1	u	u	2.5%	20.6µM*	u
O=C(Nc1ccc(OC(F)F)cc1)c1ncc(Cl)c(Cl)c1Cl	5.8%	x	7.08µM*	1.3%	i
COc1cccc(/C=N/Nc2ncccc2[N+](=O)[O-])c1OC	3.5%	3.16µM*	-3.1%	u	i
NCCCn1c(C(=O)c2cc(Cl)c(N)c(Cl)c2)c2ccc(C(F)(F)F)cc2[n+]1[O-]	-19.2%	-30.0%	3.9%	15.7%	u
O=C1c2ccccc2C(=O)N1c1noc2ccccc12	11.0%	x	x	u	x
O=C(O)c1ccccc1-c1c2cc(I)c(=O)c(I)c-2oc2c(I)c(O)c(I)cc12	9.2µM*	-23.8%	-0.7%	-26.9%	4.47µM*
N#Cc1ccc2c(=O)n(-c3ccccc3)sc2c1	x	-34.7%	4.3%	x	10µM*
COc1ccc(-c2sc3ccc(N4CCOCC4)cc3c2C#CC(C)(C)O)cc1	-5.2%	-1.5%	3.9%	7.3%	u
O=[N+]([O-])c1ccc(C[n+]2ccc(Cc3ccccc3)cc2)cc1	0.9%	-28.0%	-0.2%	u	i
Cc1ccc(C)c(NC(=O)CSc2nc3c([nH]c4ccccc43)c(=O)n2-c2ccc(F)cc2)c1	3.8%	-12.4%	0.9%	x	i
N=c1ccn(Cc2ccc(Cl)cc2)cc1	u	u	0.4%	x	i
Cc1cc(C(=O)Nc2cccc(-c3nc(CNC(=O)c4sc(C)nc4C)c(C)o3)c2)c(C)o1	x	x	x	x	i
CCCCCCCOC(=O)C1=C(C)Nc2ncnn2C1c1cccs1 (stereo unspecified)	-5.3%	-24.4%	-0.9%	25.9µM*	i
COc1ccc(Br)cc1CC1C(=O)Nc2ccccc21 (stereo unspecified)	2.2%	x	4.1%	7.31µM*	x
Cc1nn(S(=O)(=O)c2ccc(C(C)C)cc2)c(C)c1S(=O)(=O)N1CCCCC1	3.3%	9.9%	-1.5%	x	i
CC1(C)Cc2c(sc(NC(=O)c3ccccc3)c2C(=O)O)CO1	-16.6%	0.9%	-0.3%	u	i
CCOc1ccccc1NC(=O)c1cnc(N2CCOCC2)c2ccccc12	-1.6%	x	5.0%	x	x
N=c1n(CCO)c2ccccc2n1CCOc1ccc(Cl)cc1Cl	-6.8%	20µM*	-4.0%	-5.7%	x
O=C1c2cccc3c([N+](=O)[O-])ccc(c23)C(=O)N1O	-13.3%	x	12.6µM*	u	i
COc1cc(=O)n2c(c1C(=O)N(C)Cc1nccs1)CCN(Cc1cccc(F)c1F)CC2	x	x	x	x	i
O=C(Nc1nc(-c2cccs2)cs1)c1ccco1	6.3%	x	12.6µM*	u	i
Cc1ccc2cc(CNC(C)c3cccc4ccccc34)c(N3CCC(O)CC3)nc2c1 (stereo unspecified)	x	x	x	x	i
CN(C)c1cccc(C(=O)NCC2Cc3cccc(-c4cncnc4)c3O2)c1 (stereo unspecified)	x	x	x	x	i
Cc1cc2cc(C(c3nnnn3CC3CCCO3)N3CCCc4ccccc43)c(=O)[nH]c2cc1C (stereo unspecified)	-28.0%	-16.9%	4.0%	u	u
SMILES	A549 viability	ATXN2 expr inh	Nrf2 ARE act	Nrf2 inh	S2 tox
COCCc1ccc(OCC2CO2)cc1 (stereo unspecified)	x	6.8%	x	x	i
COC(=O)c1cc2oc(C)cc2n1Cc1cc(C)ccc1C	14.2%	0.5%	0.4%	4.4%	i
CCCc1cc(=O)[nH]c(SCC(=O)Nc2sc(C(N)=O)c(C)c2C(=O)OCCOC)n1	-3.1%	u	-1.4%	5.17µM*	i
CCOC(=O)c1c(C)nn(-c2ccc(NC(=O)c3cccs3)cc2)c1C	-6.0%	28.2µM*	0.1%	u	i
Cn1ncc(C(=O)N2CCN(c3ccccc3)CC2)c1C1CCN(C(=O)OC(C)(C)C)CC1	2.2%	x	0.2%	14.0%	x
COc1ccc(S(=O)(=O)Cc2ccc(C(=O)NC3CCCCC3)o2)cc1	0.5%	-11.6%	0.0%	14.6µM*!	i
COc1cccc(-c2csc(N3CCN(C(=S)Nc4ccc(Cl)cc4)CC3)n2)c1	-25.0%	-24.2%	5.0%	20.6µM*	i
O=C(Nc1ccc(S(=O)(=O)NCCc2ccccc2)cc1)c1ccncc1	-11.5%	u	-0.6%	20.6µM*	i
COc1cc2ncc(S(=O)(=O)c3ccccc3)c(N3CCCC(C)C3)c2cc1OC (stereo unspecified)	u	u	-5.0%	23.1µM*	u
C=C1CCN(C(C(=O)NCc2ccc(Cl)c(Cl)c2)C(C)C)S(=O)(=O)c2ccccc21 (stereo unspecified)	8.2%	x	x	-11.4%	x
Cn1cc(-c2coc3c(C(=O)NCc4ccco4)cccc23)cn1	x	1.5%	10.0%	x	i
Cc1ccc(Nc2cc(C)nc3nc(Cc4ccc(Cl)cc4)nn23)cc1	-13.5%	14.1µM*	-1.4%	u	x
Cc1ccc(Nc2c(-c3ccccn3)nc3cc(C)ccn23)cc1	u	3.55µM*	4.1%	u	u
Cc1ccc(N(C(=O)Cc2cccs2)C(C(=O)NC2CCCCC2)c2ccccn2)cc1C (stereo unspecified)	u	-16.6%	-0.1%	u	28.2µM*
C=C1C(=O)O[C@H]2C[C@H]1[C@@H](OC(C)=O)C/C(C)=C/CC/C(C)=C\CC[C@]2(C)O	u	5.62µM*	-2.5%	14.6µM*	7.94µM*
CCOc1ccc(C(=O)C(CCC(CN(C)C)C(=O)c2ccc(OCC)cc2)CN(C)C)cc1 (stereo unspecified)	u	5.62µM*	u	u	3.16µM*
CC(=O)N1CCN(c2ccc(NC(=O)c3ccc(N4CCCC4)c([N+](=O)[O-])c3)cc2Cl)CC1	-14.1%	u	0.2%	23.1µM*	u
Cc1ccc(C(=O)N2CCC(C(=O)c3ccc(F)cc3)CC2)cc1	3.6%	x	2.9%	u	i
CC(C)Oc1ccc(C(=O)CCN2CCOCC2)cc1	-0.6%	u	-0.4%	-4.0%	u
O=[N+]([O-])c1ccc(/C=N/Nc2ncccc2[N+](=O)[O-])s1	-14.3%	-5.1%	u	u	i
CCN1CCN(Cc2ccc(NC(=O)c3ccc(C)c(NC(=O)c4ccno4)c3)cc2C(F)(F)F)CC1	6.5%	-28.7%	0.5%	-6.6%	i
CCc1nc2cc(C(=O)N(C)CC3CCCN(C)C3)cc(NC(=O)c3ccccc3OC)c2n1C (stereo unspecified)	x	x	x	x	i
